This is a sample that favours compounds with a hit; in the whole collection about 3.7% have one here.
PLK1 PBD inh: PLK1 (human) polo-box domain binding inhibition | 2.8% of 360,000 active | Plk1 PBD binding of FITC phosphopeptide, fluorescence polarization | Potency, µM, for inactives: max response, negative = inhibition, actives largely listed as inhibitors | P53350; note: potency is the fitted concentration of half-maximal effect; series mostly up to about 57 µM; % is set by controls: 0 for no effect and ±100 for the full control effect; nearly all actives have a fitted effect of over 65% in size
TCR act: activates T cell receptor signaling | 330,000 tested, under 10 active | primary human leukocytes, anti-CD3, IL-2 HTRF, 48 h | Potency, µM (highest dose often 9.22 µM), for the others: at the top dose activation of IL-2 secretion, hits mostly activators; note: % of control where 0% means no effect
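Using a-CD3 beads without co-stimulation, primary human leukocytes were exposed to compounds for 48 hr. An HTRF IL-2 kit measured the cytokine, with europium-to-d2 energy transfer producing emission at 665nm upon 320nm excitation.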
WRN helicase inh: blocks human WRN helicase. WRN helicase unwinding, fluorescent forked duplex, kinetic. Potency, µM (titrated, usually from 114 µM), without a hit: top-dose activity change, negative = inhibition, actives largely listed as inhibitors. 0.46% of 360,000 active. AID 651768; note: potency is the fitted concentration of half-maximal effect; % is set by controls: 0 for no effect and ±100 for the full control effect; nearly all actives have a fitted effect of over 55% in size
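Enzyme (20 nM final) and test compound sit together 15 min at room temperature before substrate addition. Substrate is a single-forked duplex oligonucleotide (100 nM) labelled with fluorophore and quencher, with 2 mM ATP; helicase unwinding raises red fluorescence, read kinetically.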
PI5P4Ka inh: inhibitors of human PI5P4K alpha. P48426. PI5P4Kalpha enzyme, ADP-Glo luminescence, 60 min; active compounds read low. max response, %. 1.2% of 330,000 active. AID 652105; active = max response of -50% or lower; inconclusive = between -30% and -50%; inactive = -30% or higher; note: value at the top dose of about 77 µM; % is set by controls: 0 for no effect and ±100 for the full control effect
Target sequence (P48426 whole entry, looked up): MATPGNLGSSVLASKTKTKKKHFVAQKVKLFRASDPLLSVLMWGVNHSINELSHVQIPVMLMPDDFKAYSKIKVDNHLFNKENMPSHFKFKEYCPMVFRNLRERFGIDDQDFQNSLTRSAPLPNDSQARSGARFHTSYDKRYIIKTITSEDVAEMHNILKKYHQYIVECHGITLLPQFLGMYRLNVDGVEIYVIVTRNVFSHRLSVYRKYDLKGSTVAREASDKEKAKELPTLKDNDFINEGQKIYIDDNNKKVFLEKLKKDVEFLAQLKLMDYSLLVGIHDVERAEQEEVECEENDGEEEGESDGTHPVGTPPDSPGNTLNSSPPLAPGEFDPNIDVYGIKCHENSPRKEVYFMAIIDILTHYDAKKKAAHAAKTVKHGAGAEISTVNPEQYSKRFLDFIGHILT
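Compounds were pin-transferred onto PI5P4Kalpha and substrate in HEPES pH 7.4 buffer with EGTA, CHAPS and 5% DMSO. ATP (5 microM final) started the reaction, which ran 60 minutes at room temperature before ADP-Glo detection.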
FEN1 inhibitor: blocks human flap endonuclease 1. P39748. Recombinant FEN1 flap cleavage, fluorescence, 15 min. Potency, µM (highest dose often 114 µM), inactives show at the highest dose activity change, negative = inhibition, most hits filed as inhibitors. 0.35% of 390,000 active. AID 588795; note: potency is the fitted concentration of half-maximal effect; % is set by controls: 0 for no effect and ±100 for the full control effect; nearly all actives have a fitted effect of over 65% in size
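FEN1 at 10 nM preincubated with compounds 15 min at room temperature, then flap DNA substrate added at 50 nM final. Signal read at 0 and 15 min; concentration-response fitted with four-parameter Hill equation.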
VDR inh: vitamin D3 receptor (human) inhibition. VDR-SRC2-3 peptide fluorescence polarization, 2 h. Potency, µM, for inactives: max response, negative = inhibition, most hits filed as inhibitors. 0.93% of 400,000 active. AID 504847; note: potency is the fitted concentration of half-maximal effect; % is set by controls: 0 for no effect and ±100 for the full control effect
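After 23 nl compound addition and a short centrifugation, plates sat for 2 hours at ambient temperature; polarization of fluorescence then indicated loss of VDR binding to peptide SRC2-3.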
Starred values were filed as active, the others as inactive; ? = inconclusive; nt = no result given; [ ] = another dose, or the depositor's remark. Unless noted, calls come from the whole dose curve; as a rule, active = well fitted curve in the direction sought with a large enough effect; inconclusive = small, poorly fitted or top-dose-only effect, or another doubt; inactive = no such curve, though single readings can be large; an effect the other way counts as inactive or inconclusive.

SMILES | PLK1 PBD inh | TCR act | WRN helicase inh | PI5P4Ka inh | FEN1 inhibitor | VDR inh
COCCNC(=O)CN1C(=O)c2cccnc2Sc2ccccc21 | nt | nt | nt | nt | 15% | 4%
CCC(C)C(NC(=O)C1CCC(C)CC1)C(=O)Nc1ccc(OC)cc1 (configuration not stated) | 30µM* | -4% | 12% | -12 | 4% | ?
O=C(Nc1ncc2c(n1)-c1ccccc1CC2)C1CC1 | -27% | 6% | 3% | 6 | -5% | -5%
CCCC1(C)C(C#N)(C#N)C1(C#N)C#N | nt | nt | nt | nt | nt | 10µM*
Clc1ccc(-c2cnn3c(-c4ccncc4)ccnc23)cc1 | -9% | 3% | 5% | 3 | -2% | -5%
COc1ccccc1NS(=O)(=O)c1cc(NC(=O)c2ccccc2F)ccc1N1CCOCC1 | 27µM* | 0% | -16% | 7 | -9% | -1%
O=C(O)c1cc(N/N=C/c2c(O)ccc3ccccc23)ccc1Cl | 17µM* | -1% | -22%[11.6 µM] | -12 | ? | ?
CSc1nnc(-c2ccco2)c(-c2ccco2)n1 | 27µM* | 4% | ? | ? | -20% | -4%
CCCCCCCCn1c2c(c(=N)c3ccccc31)CCC2 | -5% | 5% | 7% | 1 | -14% | -14%
COc1cc(-c2cnc3c(NC=O)cc(-c4ccc(N5CCN(C)CC5)cc4)cn23)cc(OC)c1OC | 0% | nt | 50µM* | -6 | nt | nt
O=C1C2C3C=CC(CC3)C2C(=O)N1c1nccs1 (configuration not stated) | -6% | 4%[46.1 µM] | 40µM* | -62* | -23% | -3%
CCOC(=O)C1Nc2ccc(C)cc2C2C=CCC12 (configuration not stated) | -29% | 9% | -7% | ? | -11% | -25%
Nc1ccc(N)c(C(=O)O)c1 | 24µM* | 4% | 32µM* | -91* | ? | ?
O=[N+]([O-])c1ccc(/C=C2\C=Cc3ccccc32)cc1 | nt | nt | nt | nt | 7% | nt
C=CCOn1c(=O)c(-c2ccc(Cl)cc2)[n+]([O-])c2ccccc21 | ? | 1% | 2%[57.1 µM] | -9 | 1% | 17%
O=C(OCC(=O)N1CCCC1=O)c1cc2ccccc2o1 | 21µM* | 5% | 3% | -30 | -3% | -11%
Cc1cccc(C)c1NC(=O)c1c(O)c2ccccc2[nH]c1=O | 3% | 8% | 10% | 1 | 6% | 2%
O=C(CC(c1ccccc1)(c1ccccc1)c1ccccc1)N[C@@H](Cc1ccccc1)C(=O)O | -4% | 1% | -1% | 7 | 13% | -15%
O=C1CC(c2ccc3c(c2)OCCO3)Oc2ccc([N+](=O)[O-])cc21 (configuration not stated) | -17% | 4% | -27% | 1 | ? | 20µM*
Cc1ccc(NC(=O)CN2CCSc3ccc(S(=O)(=O)N4CCCC4)cc32)cc1C | nt | nt | nt | nt | 7% | 15%
COc1cc(OC)c(-n2cc(-c3ccc(OC)c(OC)c3)[nH]c2=S)cc1Cl | 30µM* | 3% | -9%[57.1 µM] | -9 | 14% | -7%
COc1cc(NC(=O)c2ccc(-c3nc(CSc4ccccc4)c(C)o3)cc2)cc(OC)c1 | nt | nt | nt | nt | -1% | 14%
CC(=O)N1CCC[C@@]2(CCN(c3ccncc3)C2)C1 | nt | nt | nt | nt | nt | -11%
Cc1cc(=O)[nH]c(=O)n1Cc1ccccc1 | -4% | -4% | ? | -84* | -6% | -12%
Cc1ccc(Cc2cnc(N3C(=N)SC(c4ccccc4)C3=O)s2)cc1 (configuration not stated) | -7% | -1%[46.1 µM] | ? | -73* | -16% | -26%
SMILES | PLK1 PBD inh | TCR act | WRN helicase inh | PI5P4Ka inh | FEN1 inhibitor | VDR inh
Cc1ccc(-c2csc3ncn(CC#N)c(=O)c23)cc1C | -8% | 10% | -11%[11.6 µM] | -91* | ? | -10%
Fc1cc2[nH]c(=S)[nH]c2cc1Cl | 0% | -13% | 8% | -13 | -10% | -8%
COc1cc(NC(=O)c2cccc(Cl)c2)c(OC)cc1NC(=O)CN1CCOCC1 | -4% | -5% | -2% | 7 | 4% | -4%
CC(Nc1nc(Nc2ccc(F)cc2)nc(SCC(N)=O)n1)c1ccccc1 (configuration not stated) | -8% | nt | -33% | 1 | -17% | -29%
Cc1ccc(NC(=O)CCS(=O)(=O)c2ccc3c(c2)NC(=O)C(C)S3)cc1Cl (configuration not stated) | -5% | -6% | -16% | 1 | -6% | -5%
CC1=NN(C(N)=S)C(=O)C1N=Nc1c(C)cc(C)cc1C (configuration not stated) | -19% | 5% | -5% | -5 | 11% | -14%
CN(C)C(CNC(=O)C1CCN(S(=O)(=O)c2ccccc2)CC1)c1ccccc1 (configuration not stated) | 34µM* | -10% | -6% | 5 | 18% | -16%
COc1ccc(-c2nc3sc(CCNC(=O)c4ccccc4C)c(C)n3n2)cc1 | nt | nt | nt | nt | -5% | 5%
CCCCC(CC)COC(=O)C(C#N)=C(c1ccccc1)c1ccccc1 (configuration not stated) | -7% | 3% | -7% | 6 | -1% | -21%
Cn1cccc1/C=C1\SC(=Nc2cccc(O)c2)NC1=O | -4% | 6% | -4%[11.6 µM] | -55* | -8% | 13%
COc1ccccc1CNc1nc(NCc2cccs2)nc2ccsc12 | 5% | nt | -1% | -29 | nt | nt
CC1CCCN(C(=S)SCC(=O)c2cc(Br)cc(Br)c2O)C1 (configuration not stated) | -10% | 2% | 89µM* | -4 | 50µM* | 0%
